Test results from PubChem BioAssay.
Entries with a potency or affinity are not part of this list. The source made the active and inactive calls. No cut-off is given here; in the data, nearly all actives have IC50 up to about 0.91 µM.

target: Calcium-dependent protein kinase 4 (Plasmodium falciparum (isolate 3D7)) (UniProt Q8IBS5); assay: PfCDPK4 kinase inhibitors, biochemical, TCAMS library (AID 1159588); details: recombinant PfCDPK4, Kinase-Glo ATP depletion luminescence
Sequence (Q8IBS5 whole entry, looked up): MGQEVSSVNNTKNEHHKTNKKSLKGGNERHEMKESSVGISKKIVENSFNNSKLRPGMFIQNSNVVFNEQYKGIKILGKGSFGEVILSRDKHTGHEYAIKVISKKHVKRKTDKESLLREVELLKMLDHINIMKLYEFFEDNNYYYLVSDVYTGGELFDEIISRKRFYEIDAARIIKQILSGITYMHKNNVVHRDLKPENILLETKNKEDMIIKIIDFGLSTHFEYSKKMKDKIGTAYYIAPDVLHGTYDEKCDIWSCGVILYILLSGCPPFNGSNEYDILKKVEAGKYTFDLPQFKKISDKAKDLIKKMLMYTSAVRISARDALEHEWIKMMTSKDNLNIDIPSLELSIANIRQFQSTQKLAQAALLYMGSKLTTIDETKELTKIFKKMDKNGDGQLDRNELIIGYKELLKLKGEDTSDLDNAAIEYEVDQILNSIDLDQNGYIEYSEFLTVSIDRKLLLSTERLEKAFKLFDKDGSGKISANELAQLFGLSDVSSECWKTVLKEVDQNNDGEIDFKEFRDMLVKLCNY

outcome, inactive:
CCOc1cc(C)ccc1C1CCN(CCCCNC(=O)c2ccc(-c3ccc(Cl)cn3)cc2)CC1
NC(=O)c1cccc(C(=O)Nc2ccc(-c3cccc(-c4nc5ccc(C(F)(F)F)cc5[nH]4)c3)cc2)c1
COc1ccccc1CCNC(=O)c1cnc(N2CCN(c3ccncc3)CC2)c(Cl)c1
Cc1ccc(-n2c(Sc3ncnc4sccc34)nnc2N2CCCC2)cc1
Cc1cc(N2CCCCC2)nc2ccc(NC(=O)c3cncc(Br)c3)cc12
Cn1nc(-c2cccc(CNCCc3cccs3)c2)c2cnc(NC3CCCC3)nc21
COc1ccc2nccc([C@@H](O)CN3CCC(NCc4ccc5cccc(O)c5n4)CC3)c2c1
CCCNCc1ccc(-c2ccc(CN(CCOC)C(=O)c3nn(-c4ccccc4)nc3C)cc2)nc1
CC(CN(C)C)C(=O)Nc1cccc(-c2ccc(-c3nc4ccc(C(F)(F)F)cc4[nH]3)cc2)c1 (centres undefined)
Cc1ccc(C)c(Sc2ccc(NC(=O)CN3CCN(C(=O)c4ccco4)CC3)cc2)c1
C=CC[C@H](NC(=O)c1ccc(NS(=O)(=O)c2ccc3nc(N)[nH]c(=O)c3c2)cc1)C(=O)OCCCC
O=C(Nc1cccc(CN2CCN(C(=O)c3cccc(Cl)c3)CC2)c1)c1ccco1
CC(=O)N[C@H](C(=O)Nc1ccc(-c2ccc(-c3nc4ccc(C(F)(F)F)cc4[nH]3)cc2)cc1)C(C)C
O=C(Cc1ccc(NC(=O)c2ccc(O)c(-c3ccc(Cl)c(Cl)c3)c2)cc1)NCCN1CCOCC1
O=C(NCCCCN1CCC(c2ccc3c(c2O)CCCC3)CC1)c1ccc(-c2ccc(Cl)cc2)cc1
O=C(Nc1ccc(-c2cccc(-c3nc4ccccc4[nH]3)c2)cc1)N[C@@H]1C[C@H]1c1ccccc1
CCN(CC)CCCC(C)Nc1c2ccccc2nc2c1ccc1ccccc12 (centres undefined)
NC1CCN(Cc2ccc(-c3ccc(-c4nc5ccc(F)cc5[nH]4)s3)cc2)C1 (centres undefined)
Fc1cccc(C=NNc2ccnc3cc(Cl)ccc23)c1
Nc1cc(-c2ccc3c(N)nccc3c2)ccc1Cl
O=[N+]([O-])c1ccc(Oc2ccccc2CNCC2CCN(CC3CCCCC3)CC2)cc1
CCN(CCCN1CCCCC1)c1cc(C)nc(Nc2ccc(C)c(C)c2)n1
CC(C)(C)c1ccc(CN2CCC(CNC(=O)c3cc(-c4ccccc4)nc4ccccc34)CC2)cc1
CCCCCCCCNCC(O)c1cc(-c2ccc(Cl)cc2)nc2cc(C)ccc12 (centres undefined)
